# According to PubChem BioAssay (NCI):
# The panel holds about 79,000 compounds, 15% with a hit somewhere; the sample as a whole holds those more often. Values without a mark were called inactive. The source made the active and inactive calls. No stated cut-off is given here; in the data, active means growth inhibition above about 70%; inactive means the rest.
# What was measured:
# [1] = NCI Yeast Anticancer Drug Screen. Data for the rad50 strain (AID 155);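 further: 0% = growth of vehicle-only cultures of the same strain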; details: S. cerevisiae rad50 strain growth inhibition, hits give high values
# In short: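 DNA repair mutant yeast, compound exposure, growth read-out; inhibition is taken relative to vehicle.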
# [2] = NCI Yeast Anticancer Drug Screen. Data for the mec2-1 strain (AID 157); details: S. cerevisiae mec2-1 strain, hits give high values
# In short: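 Strain: mec2-1 (DNA repair/cell cycle alteration). Compound exposure, then growth measured; inhibition expressed relative to vehicle.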
# [3] = NCI Yeast Anticancer Drug Screen. Data for the sgs1 mgt1 strain (AID 161);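 further: 0% = growth of cultures given vehicle only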; details: S. cerevisiae sgs1 mgt1 strain, hits give high values
# In short: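 Genetically altered yeast, compound exposure, growth inhibition relative to vehicle.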
# [4] = NCI Yeast Anticancer Drug Screen. Data for the cln2 rad14 strain (AID 165);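 further: 0% = growth equal to vehicle treated cultures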; details: S. cerevisiae cln2 rad14 strain, hits give high values
# In short: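 Compounds are applied to the cln2 rad14 yeast strain, and growth is then compared with that of vehicle-treated cultures to give inhibition.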
# [5] = NCI Yeast Anticancer Drug Screen. Data for the bub3 strain (AID 167); details: S. cerevisiae bub3 mutant strain, hits give high values
# In short: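 In this screen, a yeast mutant lacking normal mitotic checkpoint function is challenged with compound. Relative growth versus vehicle gives the inhibition value.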
# [6] = NCI Yeast Anticancer Drug Screen. Data for the mlh1 rad18 strain (AID 175); details: S. cerevisiae mlh1 rad18 strain growth inhibition, hits give high values
# In short: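 Read-out is yeast growth inhibition, calculated against vehicle-only controls. The compound was applied to a strain engineered with DNA damage repair alterations.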
# [7] = at 5.0 µM (retest, dose inferred, filed as 0.5)
# [8] = at 50.0 µM (retest, dose inferred, filed as 5.0)
Compound,"growth inhibition [1, 7]","growth inhibition [1, 8]",growth inhibition ([1]; at 50.0 µM),"growth inhibition [2, 7]","growth inhibition [2, 8]",growth inhibition ([2]; at 50.0 µM),"growth inhibition [3, 7]","growth inhibition [3, 8]",growth inhibition ([3]; at 50.0 µM),"growth inhibition [4, 7]","growth inhibition [4, 8]",growth inhibition ([4]; at 50.0 µM),"growth inhibition [5, 7]","growth inhibition [5, 8]",growth inhibition ([5]; at 50.0 µM),"growth inhibition [6, 7]","growth inhibition [6, 8]",growth inhibition ([6]; at 50.0 µM)
[Se]C1=NCCN1,6%,53%,94.6% (active),7%,34%,92.3% (active),3%,39%,95.6% (active),6%,48%,77.8% (active),4%,96% (active),84% (active),6%,89% (active),92.2% (active)
NC(=O)c1cc([N+](=O)[O-])c(Cl)c([N+](=O)[O-])c1,50%,89% (active),88.2% (active),62%,84% (active),86.3% (active),38%,98% (active),89% (active),36%,97% (active),56.5%,49%,97% (active),88.5% (active),57%,85% (active),88.7% (active)
C[C@]12C/C(=C/O)C(=O)C(O)=C1CC[C@@H]1C2CC[C@@]2(C)C1CC[C@@H]2O (some centres not stated),6%,56%,78.9% (active),5%,33%,59.4%,4%,70% (active),52.2%,6%,52%,62.2%,-39%,81% (active),79.4% (active),8%,74% (active),89.2% (active)
ClC(CN1CCCCC1)C(Cl)c1ccccc1 (configuration not stated),6%,28%,46.6%,2%,21%,4.8%,5%,53%,62%,7%,37%,53%,6%,58%,51.9%,16%,57%,35.1%
Oc1c(Cl)cc(Cl)c2ccccc12,11%,71% (active),86.5% (active),7%,38%,27.6%,4%,63%,91.5% (active),5%,14%,-18.9%,12%,44%,9.2%,13%,74% (active),87% (active)
CCc1c[c]([Hg][Cl])c(CC)c(CC)c1CC,5%,99% (active),99.4% (active),68%,99% (active),99.7% (active),40%,100% (active),99.7% (active),2%,90% (active),23.7%,7%,99% (active),16.1%,35%,99% (active),98.6% (active)
N#C[S-].[La+3].c1ccc(-c2ccccn2)nc1.c1ccc(-c2ccccn2)nc1.c1ccc(-c2ccccn2)nc1,61%,98% (active),91.5% (active),41%,99% (active),93.8% (active),46%,99% (active),93% (active),33%,90% (active),91.9% (active),60%,99% (active),92% (active),56%,99% (active),91.3% (active)
Sc1nc2ccccc2s1.Sc1nc2ccccc2s1.Sc1nc2ccccc2s1.Sc1nc2ccccc2s1.[Cl][Rh][Cl],20%,95% (active),95.7% (active),12%,96% (active),98.5% (active),38%,97% (active),93.3% (active),0%,94% (active),97.1% (active),31%,97% (active),96.8% (active),43%,96% (active),97.7% (active)
CCCCCCCCCC(=O)[O][Hg][c]1ccccc1,99% (active),99% (active),71.5% (active),100% (active),99% (active),99.7% (active),99% (active),100% (active),99.5% (active),99% (active),99% (active),99.4% (active),99% (active),98% (active),99.3% (active),99% (active),99% (active),99.1% (active)
Clc1ccc(Cl)c(Cl)c1,-10%,99% (active),98.4% (active),-3%,97% (active),99% (active),-6%,98% (active),98.8% (active),8%,92% (active),96.5% (active),-8%,98% (active),62%,2%,99% (active),98.2% (active)
CCCCCc1cc(O)c(CCCC)c(O)c1,-107%,87% (active),99.4% (active),-39%,63%,99% (active),-43%,90% (active),99% (active),-47%,32%,99.1% (active),-56%,83% (active),99.2% (active),-92%,87% (active),99% (active)
Oc1c(O)c(Br)c(Br)c(Br)c1Br,97% (active),98% (active),91.2% (active),99% (active),99% (active),93.5% (active),99% (active),99% (active),93.5% (active),98% (active),99% (active),93% (active),98% (active),98% (active),91.8% (active),98% (active),99% (active),91.8% (active)
NC(=S)C1=C(N)Oc2c(c(=O)oc3ccccc23)C1c1ccc(Br)cc1 (configuration not stated),-7%,66%,20.1%,10%,73% (active),53.7%,10%,76% (active),57.9%,16%,85% (active),21.4%,7%,90% (active),62.6%,-2%,91% (active),62.5%
O=NN(CC(=O)O)c1ncccn1,-1%,0%,-6.25%,-3%,0%,1.45%,-2%,-3%,-8.05%,-6%,1%,36.7%,-2%,0%,-13.4%,-1%,-2%,29.4%
COc1ccc(Br)c(/C=C/[N+](=O)[O-])c1,23%,90% (active),99.5% (active),11%,96% (active),99.7% (active),16%,82% (active),99.7% (active),0%,65%,11.7%,5%,92% (active),95.5% (active),6%,96% (active),87.8% (active)
Cc1ccc(C(=O)C2C(c3ccccc3)N2C2CCCCC2)cc1 (configuration not stated),0%,95% (active),11.1%,-8%,88% (active),7.95%,-1%,89% (active),57.5%,-20%,96% (active),0.3%,-8%,85% (active),19.8%,2%,92% (active),71.6% (active)
O=[N+]([O-])/C=C\c1ccc2c(c1)OCO2,99% (active),100% (active),99.3% (active),100% (active),100% (active),99.5% (active),99% (active),99% (active),99.5% (active),100% (active),99% (active),98.8% (active),100% (active),94% (active),99% (active),100% (active),100% (active),99.5% (active)
CC[n+]1c(/C=C/c2ccc(N(CCCl)CCCl)cc2)ccc2cc(Br)ccc21,97% (active),97% (active),85.5% (active),96% (active),96% (active),84% (active),98% (active),98% (active),82.9% (active),90% (active),90% (active),82% (active),96% (active),96% (active),85.2% (active),96% (active),96% (active),82.2% (active)
C[CH2][Sn]([F])([CH2]C)[CH2]C,8%,75% (active),86.6% (active),6%,92% (active),89.7% (active),9%,90% (active),88.6% (active),-6%,60%,64.2%,3%,76% (active),88.6% (active),5%,89% (active),88.3% (active)
